# Reference: PubChem BioAssay (EPA / NIEHS)
# The source made the active and inactive calls. Rule for the calls: active = hit-call score of the fitted dose curve at least 0.9, where 1 is the maximum; inactive = score below 0.9.
# Assays:
# [1] = read-out: Fatty acid synthase (Homo sapiens) (UniProt P49327); test: LTEA_HepaRG_FASN: Life Technologies and Expression Analysis (LTEA) Assay for Fatty Acid Synthase (FASN) using HepaRG (AID 2283448); settings: mRNA level, 48 h; actives raise or lower the signal
# Outline: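 Differentiated HepaRG cells in serum-free induction medium exposed 48 h in duplicate to eight half-log concentrations, top 100 uM, 0.5% DMSO. FASN mRNA by qRT-PCR normalised to ACTB, GAPDH, POLR2A; bidirectional fit versus DMSO.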
# [2] = read-out: Cyclin D2 (CCND2), CCND2 (gene 894); test: LTEA_HepaRG_CCND2: Life Technologies and Expression Analysis (LTEA) Assay for Cyclin D2 (CCND2) using HepaRG (AID 2283449); settings: mRNA level, 48 h; actives raise or lower the signal;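 note: CCND2 transcript measured by TaqMan qRT-PCR and normalised to three housekeeping genes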
# Outline: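 Chemicals in 0.5% DMSO, eight half-log concentrations from 100 uM top, were applied in duplicate for 48 h to human HepaRG cells in serum-free induction medium. CCND2 mRNA by TaqMan qRT-PCR, normalised to ACTB/GAPDH/POLR2A; bidirectional fit versus DMSO.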
# [3] = read-out: Cyclin Dependent Kinase Inhibitor 1A (CDKN1A), CDKN1A (gene 1026); test: LTEA_HepaRG_CDKN1A: Life Technologies and Expression Analysis (LTEA) Assay for Cyclin Dependent Kinase Inhibitor 1A (CDKN1A) using HepaRG (AID 2283450); settings: mRNA level, 48 h; actives raise or lower the signal
# Outline: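 Gain or loss of CDKN1A transcript is scored by bidirectional fitting against 0.5% DMSO vehicle. Human HepaRG cultures receive chemicals for 48 h across an 8-point series peaking at 100 uM; expression comes from qRT-PCR.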
# [4] = read-out: Cyclin D1 (CCND1), CCND1 (gene 595); test: LTEA_HepaRG_CCND1: Life Technologies and Expression Analysis (LTEA) Assay for Cyclin D1 (CCND1) using HepaRG (AID 2283451); settings: mRNA level, 48 h; actives raise or lower the signal
# Outline: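 Expression change is measured by qRT-PCR in HepaRG cells after 48 h treatment across eight concentrations topping at 100 uM, with duplicate wells and DMSO (0.5%) serving as baseline for bidirectional fitting.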
# [5] = read-out: catalase (CAT), CAT (gene 847); test: LTEA_HepaRG_CAT: Life Technologies and Expression Analysis (LTEA) Assay for catalase (CAT) using HepaRG (AID 2283452); settings: mRNA level, 48 h; actives raise or lower the signal;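 for AC50: TaqMan qRT-PCR signal normalized to ACTB GAPDH and POLR2A housekeeping genes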
# Outline: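 HepaRG cells in serum-free induction medium, 0.5% DMSO vehicle, exposed 48 h in duplicate over 8 half-log concentrations from 100 uM. CAT mRNA measured by qRT-PCR, normalized to ACTB, GAPDH, POLR2A; bidirectional fit versus DMSO.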
# [6] = read-out: flavin-containing dimethylaniline monooxygenases 3 (FMO3), FMO3 (gene 2328); test: LTEA_HepaRG_FMO3: Life Technologies and Expression Analysis (LTEA) Assay for flavin-containing dimethylaniline monooxygenases 3 (FMO3) using HepaRG (AID 2283453); settings: mRNA level, 48 h; actives raise or lower the signal
# Outline: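 Differentiated HepaRG cells in serum-free induction medium, exposed 48 h in duplicate to 8 half-log concentrations up to 100 uM in 0.5% DMSO. FMO3 mRNA by qRT-PCR, normalized to ACTB, GAPDH, POLR2A; bidirectional fit vs DMSO.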
# [7] = read-out: Cytochrome P450 (CYP1A1), CYP1A1 (gene 1543); test: LTEA_HepaRG_CYP1A1: Life Technologies and Expression Analysis (LTEA) Assay for Cytochrome P450 (CYP1A1) using HepaRG (AID 2283454); settings: mRNA level, 48 h; actives raise or lower the signal
# Outline: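 Using HepaRG cultures with 0.5% DMSO as vehicle, eight-concentration exposures (max 100 uM) lasted 48 h. Transcript levels were measured by TaqMan qRT-PCR and normalized to ACTB, GAPDH and POLR2A.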
# [8] = read-out: CFLAR gene, CFLAR (gene 8837); test: LTEA_HepaRG_CFLAR: Life Technologies and Expression Analysis (LTEA) Assay for CFLAR gene using HepaRG (AID 2283455); settings: mRNA level, 48 h; actives raise or lower the signal
# Outline: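 Differentiated HepaRG cells in serum-free induction medium were exposed 48 h in duplicate to eight half-log concentrations up to 100 uM in 0.5% DMSO; mRNA measured by TaqMan qRT-PCR, normalized to ACTB, GAPDH, POLR2A; bidirectional fitting versus DMSO.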
# [9] = read-out: Forkhead box O1 (FOXO1), FOXO1 (gene 2308); test: LTEA_HepaRG_FOXO1: Life Technologies and Expression Analysis (LTEA) Assay for Forkhead box O1 (FOXO1) using HepaRG (AID 2283456); settings: mRNA level, 48 h; actives raise or lower the signal
# Outline: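 Differentiated HepaRG cells, in serum-free induction medium with 0.5% DMSO, exposed 48 h in duplicate to 8-point half-log series from 100 uM. FOXO1 mRNA measured by TaqMan qRT-PCR, normalized to ACTB, GAPDH, POLR2A; bidirectional fit versus DMSO.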
# [10] = read-out: growth arrest and DNA damage 45 (GADD45A), GADD45A (gene 1647); test: LTEA_HepaRG_GADD45A: Life Technologies and Expression Analysis (LTEA) Assay for growth arrest and DNA damage 45 (GADD45A) using HepaRG (AID 2283458); settings: mRNA level, 48 h; actives raise or lower the signal
# Outline: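 Differentiated HepaRG cells exposed 48 h in serum-free induction medium to 8 concentrations, top 100 uM in half-log steps, 0.5% DMSO. GADD45A mRNA quantified by qRT-PCR, normalized to ACTB, GAPDH and POLR2A; bidirectional fit versus DMSO.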
# [11] = read-out: ABC Transporter (ABCB1), ABCB1 (gene 5243); test: LTEA_HepaRG_ABCB1: Life Technologies and Expression Analysis (LTEA) Assay for ABC Transporter (ABCB1) using HepaRG (AID 2283460); settings: mRNA level, 48 h; actives raise or lower the signal
# Outline: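 HepaRG cells exposed in duplicate for 48 h in serum-free induction medium to eight half-log concentrations up to 100 uM in 0.5% DMSO. ABCB1 mRNA quantified by qRT-PCR, normalised to ACTB, GAPDH and POLR2A; fitted bidirectionally versus DMSO.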
# [12] = read-out: growth arrest and DNA damage 45 (GADD45B), GADD45B (gene 4616); test: LTEA_HepaRG_GADD45B: Life Technologies and Expression Analysis (LTEA) Assay for growth arrest and DNA damage 45 (GADD45B) using HepaRG (AID 2283461); settings: mRNA level, 48 h; actives raise or lower the signal
# Outline: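 Human HepaRG monolayers receive chemicals for 48 h at eight half-log concentrations, highest 100 uM, in 0.5% DMSO. Expression is measured by TaqMan qRT-PCR and normalized to ACTB, GAPDH and POLR2A.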
# [13] = read-out: ABC Transporter (ABCB11), ABCB11 (gene 8647); test: LTEA_HepaRG_ABCB11: Life Technologies and Expression Analysis (LTEA) Assay for ABC Transporter (ABCB11) using HepaRG (AID 2283463); settings: mRNA level, 48 h; actives raise or lower the signal
# Outline: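 Differentiated human HepaRG cells in serum-free induction medium, dosed in duplicate for 48 h. Eight-point half-log series from 100 uM in 0.5% DMSO; ABCB11 mRNA by qRT-PCR, normalized to ACTB, GAPDH, POLR2A, fitted bidirectionally versus DMSO.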
# [14] = read-out: ABC Transporter (ABCC2), ABCC2 (gene 1244); test: LTEA_HepaRG_ABCC2: Life Technologies and Expression Analysis (LTEA) Assay for ABC Transporter (ABCC2) using HepaRG (AID 2283464); settings: mRNA level, 48 h; actives raise or lower the signal
# Outline: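 After plating and 48 h culture, HepaRG medium is replaced with serum-free induction medium and chemicals are added (8 concentrations, max 100 uM, 0.5% DMSO) for 48 h. Total RNA then undergoes qRT-PCR for ABCC2 with housekeeping normalization.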
# [15] = read-out: Broad substrate specificity ATP-binding cassette transporter ABCG2 (Homo sapiens) (UniProt Q9UNQ0); test: LTEA_HepaRG_ABCG2: Life Technologies and Expression Analysis (LTEA) Assay for ABC Transporter (ABCG2) using HepaRG (AID 2283465); settings: mRNA level, 48 h; actives raise or lower the signal
# Outline: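 Differentiated HepaRG cells were exposed for 48 h in serum-free induction medium to 8 half-log concentrations, top 100 uM, in 0.5% DMSO. ABCG2 mRNA was measured by qRT-PCR, normalized to ACTB, GAPDH and POLR2A, with bidirectional fitting versus DMSO.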
# [16] = read-out: ATP-citrate lyase (ACLY), ACLY (gene 47); test: LTEA_HepaRG_ACLY: Life Technologies and Expression Analysis (LTEA) Assay for ATP-citrate lyase (ACLY) using HepaRG (AID 2283466); settings: mRNA level, 48 h; actives raise or lower the signal
# Outline: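 Differentiated HepaRG cells exposed 48 h in serum-free induction medium to eight half-log concentrations up to 100 uM in 0.5% DMSO, duplicates. Transcript measured by Fluidigm TaqMan qRT-PCR, normalized to ACTB, GAPDH, POLR2A; bidirectional fit versus DMSO.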
# [17] = read-out: Peroxisomal acyl-coenzyme A oxidase 1 (ACOX1) gene, ACOX1 (gene 51); test: LTEA_HepaRG_ACOX1: Life Technologies and Expression Analysis (LTEA) Assay for Peroxisomal acyl-coenzyme A oxidase 1 (ACOX1) gene using HepaRG (AID 2283467); settings: mRNA level, 48 h; actives raise or lower the signal
# Outline: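 HepaRG cells, plated 48 h then switched to serum-free induction medium, were exposed in duplicate for 48 h to 8-point half-log concentrations up to 100 uM in 0.5% DMSO. ACOX1 mRNA was measured by qRT-PCR, normalized to ACTB/GAPDH/POLR2A, and fitted bidirectionally versus DMSO.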
# [18] = read-out: ABC Transporter (ABCC3), ABCC3 (gene 8714); test: LTEA_HepaRG_ABCC3: Life Technologies and Expression Analysis (LTEA) Assay for ABC Transporter (ABCC3) using HepaRG (AID 2283462); settings: mRNA level, 48 h; actives raise or lower the signal
# Outline: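 Transcriptional change of ABCC3 in HepaRG after 48 h treatment, determined by qRT-PCR normalized to endogenous controls. Concentrations spanned eight half-log steps to 100 uM in 0.5% DMSO.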
# [19] = CEETOX_H295R_TESTO: CeeTox H295R High-throughput Steroidogenesis Assay for Testosterone (TESTO) (AID 2283457); settings: actives raise or lower the signal
# Outline: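 Steroidogenesis in H295R cells following OECD 456 with minor changes; 48 h exposure. Medium testosterone by HPLC-MS/MS, DMSO as baseline, with MTT viability run in parallel.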
# Chain of Fatty acid synthase (Homo sapiens) (P49327 whole entry, looked up): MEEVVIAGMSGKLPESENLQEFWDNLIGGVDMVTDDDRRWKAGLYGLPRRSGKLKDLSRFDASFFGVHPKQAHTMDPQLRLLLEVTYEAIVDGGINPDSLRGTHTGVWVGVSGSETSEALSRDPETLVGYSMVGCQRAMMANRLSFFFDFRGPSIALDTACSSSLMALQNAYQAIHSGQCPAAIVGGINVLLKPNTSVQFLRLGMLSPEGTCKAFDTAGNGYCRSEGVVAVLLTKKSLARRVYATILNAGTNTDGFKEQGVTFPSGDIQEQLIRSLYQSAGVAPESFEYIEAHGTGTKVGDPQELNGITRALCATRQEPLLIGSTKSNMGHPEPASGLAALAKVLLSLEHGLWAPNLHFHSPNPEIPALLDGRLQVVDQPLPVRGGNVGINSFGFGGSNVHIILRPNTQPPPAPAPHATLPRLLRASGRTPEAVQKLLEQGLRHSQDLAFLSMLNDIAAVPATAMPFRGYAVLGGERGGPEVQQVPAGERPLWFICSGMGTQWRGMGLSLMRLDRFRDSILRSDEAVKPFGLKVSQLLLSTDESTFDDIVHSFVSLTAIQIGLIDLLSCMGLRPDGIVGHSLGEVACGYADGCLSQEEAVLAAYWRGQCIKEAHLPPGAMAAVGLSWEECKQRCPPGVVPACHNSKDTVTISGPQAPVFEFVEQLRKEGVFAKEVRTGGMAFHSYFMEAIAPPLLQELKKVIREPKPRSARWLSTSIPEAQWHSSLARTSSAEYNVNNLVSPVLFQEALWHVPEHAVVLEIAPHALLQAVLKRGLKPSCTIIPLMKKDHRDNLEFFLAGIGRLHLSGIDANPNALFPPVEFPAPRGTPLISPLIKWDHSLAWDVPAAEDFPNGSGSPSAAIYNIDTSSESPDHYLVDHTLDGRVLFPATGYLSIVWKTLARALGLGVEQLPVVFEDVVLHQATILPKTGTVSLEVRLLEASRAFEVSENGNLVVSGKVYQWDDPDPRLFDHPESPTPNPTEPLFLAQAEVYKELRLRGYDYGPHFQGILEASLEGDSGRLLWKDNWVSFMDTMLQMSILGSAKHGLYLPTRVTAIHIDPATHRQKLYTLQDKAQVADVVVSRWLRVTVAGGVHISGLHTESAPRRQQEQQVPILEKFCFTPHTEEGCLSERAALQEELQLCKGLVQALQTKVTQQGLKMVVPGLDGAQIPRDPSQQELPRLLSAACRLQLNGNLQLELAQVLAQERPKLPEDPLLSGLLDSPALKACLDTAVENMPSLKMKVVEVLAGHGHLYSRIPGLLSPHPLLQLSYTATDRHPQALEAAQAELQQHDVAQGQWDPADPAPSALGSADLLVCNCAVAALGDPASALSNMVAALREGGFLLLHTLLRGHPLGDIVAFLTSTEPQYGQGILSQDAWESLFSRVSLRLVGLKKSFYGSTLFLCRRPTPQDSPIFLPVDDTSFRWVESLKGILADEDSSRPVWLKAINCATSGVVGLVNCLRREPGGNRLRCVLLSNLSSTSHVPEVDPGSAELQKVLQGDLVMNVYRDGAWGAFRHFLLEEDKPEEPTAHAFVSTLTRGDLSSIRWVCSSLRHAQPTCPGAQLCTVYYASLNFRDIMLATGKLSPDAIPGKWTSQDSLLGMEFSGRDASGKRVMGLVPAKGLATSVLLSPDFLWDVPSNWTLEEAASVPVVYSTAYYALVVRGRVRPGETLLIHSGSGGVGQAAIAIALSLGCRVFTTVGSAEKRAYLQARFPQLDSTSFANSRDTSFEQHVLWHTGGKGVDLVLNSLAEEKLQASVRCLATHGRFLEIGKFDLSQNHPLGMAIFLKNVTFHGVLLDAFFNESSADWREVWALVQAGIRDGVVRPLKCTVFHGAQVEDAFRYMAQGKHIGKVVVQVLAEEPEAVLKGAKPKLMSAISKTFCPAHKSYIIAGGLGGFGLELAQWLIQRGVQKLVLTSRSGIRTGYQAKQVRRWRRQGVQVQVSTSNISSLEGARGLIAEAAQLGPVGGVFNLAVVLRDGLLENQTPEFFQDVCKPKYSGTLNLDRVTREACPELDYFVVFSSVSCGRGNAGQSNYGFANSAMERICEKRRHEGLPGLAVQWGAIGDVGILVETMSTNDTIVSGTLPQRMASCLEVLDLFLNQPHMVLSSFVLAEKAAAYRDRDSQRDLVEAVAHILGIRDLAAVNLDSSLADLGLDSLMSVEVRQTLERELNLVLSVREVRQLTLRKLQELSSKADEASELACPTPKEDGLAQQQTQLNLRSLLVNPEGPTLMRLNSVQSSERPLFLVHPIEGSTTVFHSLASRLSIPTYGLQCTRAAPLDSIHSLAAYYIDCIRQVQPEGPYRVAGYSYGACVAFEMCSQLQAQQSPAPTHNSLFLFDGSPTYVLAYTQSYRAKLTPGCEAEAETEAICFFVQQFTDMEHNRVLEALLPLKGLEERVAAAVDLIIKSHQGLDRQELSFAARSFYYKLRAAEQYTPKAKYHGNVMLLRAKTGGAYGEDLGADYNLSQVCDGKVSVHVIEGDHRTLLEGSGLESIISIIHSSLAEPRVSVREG
# Chain of Broad substrate specificity ATP-binding cassette transporter ABCG2 (Homo sapiens) (Q9UNQ0 whole entry, looked up): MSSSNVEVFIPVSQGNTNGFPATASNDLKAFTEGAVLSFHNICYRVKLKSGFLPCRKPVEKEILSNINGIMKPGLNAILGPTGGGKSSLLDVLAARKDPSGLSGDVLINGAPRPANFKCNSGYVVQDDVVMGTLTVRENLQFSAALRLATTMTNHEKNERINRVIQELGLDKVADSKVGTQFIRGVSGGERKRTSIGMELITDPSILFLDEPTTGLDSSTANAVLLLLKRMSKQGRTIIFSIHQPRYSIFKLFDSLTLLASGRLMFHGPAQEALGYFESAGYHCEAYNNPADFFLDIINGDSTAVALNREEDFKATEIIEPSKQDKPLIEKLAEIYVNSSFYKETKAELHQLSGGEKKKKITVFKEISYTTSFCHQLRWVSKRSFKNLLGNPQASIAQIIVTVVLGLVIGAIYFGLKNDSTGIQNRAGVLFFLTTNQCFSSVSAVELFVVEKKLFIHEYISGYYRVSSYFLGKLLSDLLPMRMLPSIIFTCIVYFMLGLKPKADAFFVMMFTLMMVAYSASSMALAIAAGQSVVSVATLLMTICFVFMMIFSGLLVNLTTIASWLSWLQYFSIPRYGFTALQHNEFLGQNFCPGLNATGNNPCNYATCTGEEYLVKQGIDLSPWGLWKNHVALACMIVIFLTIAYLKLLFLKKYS
structure (smiles),measurement,setting,value
Cn1cc[nH]c1=S,outcome,[1],inactive
same,outcome,[2],inactive
same,outcome,[3],inactive
same,outcome,[4],inactive
same,outcome,[5],inactive
same,outcome,[6],inactive
same,AC50,[7],37.4 µM (active)
same,outcome,[8],inactive
same,outcome,[9],inactive
same,outcome,[10],inactive
same,outcome,[11],inactive
same,outcome,[12],inactive
same,outcome,[13],inactive
same,outcome,[14],inactive
same,outcome,[15],inactive
same,outcome,[16],inactive
same,outcome,[17],inactive
OCC(CO)(CO)CO,outcome,[1],inactive
same,outcome,[3],inactive
same,outcome,[5],inactive
same,outcome,[6],inactive
same,outcome,[7],inactive
same,outcome,[8],inactive
same,outcome,[9],inactive
same,outcome,[10],inactive
same,outcome,[11],inactive
same,outcome,[12],inactive
same,outcome,[18],inactive
same,outcome,[13],inactive
same,outcome,[14],inactive
same,outcome,[15],inactive
same,outcome,[16],inactive
same,outcome,[17],inactive
O=C(O)c1cccc(C[C@@H]2COc3ccc(OCc4nc5cc(F)ccc5s4)cc3[C@@H]2O)c1,AC50,[1],85.5 µM (active)
same,outcome,[2],inactive
same,outcome,[3],inactive
same,outcome,[4],inactive
same,AC50,[5],50 µM (active)
same,outcome,[6],inactive
same,AC50,[7],33.4 µM (active)
same,outcome,[8],inactive
same,outcome,[9],inactive
same,outcome,[10],inactive
same,outcome,[11],inactive
same,outcome,[12],inactive
same,AC50,[13],79.3 µM (active)
same,outcome,[14],inactive
same,outcome,[15],inactive
same,outcome,[16],inactive
same,outcome,[17],inactive
OCc1ccccc1,outcome,[1],inactive
same,outcome,[2],inactive
same,outcome,[3],inactive
same,outcome,[4],inactive
same,outcome,[5],inactive
same,outcome,[6],inactive
same,outcome,[7],inactive
same,outcome,[8],inactive
same,outcome,[9],inactive
same,outcome,[10],inactive
same,outcome,[11],inactive
same,outcome,[12],inactive
same,outcome,[18],inactive
same,outcome,[13],inactive
same,outcome,[14],inactive
same,outcome,[15],inactive
same,outcome,[16],inactive
same,outcome,[17],inactive
OCc1c[nH]c2ccccc12,outcome,[19],inactive
NC(=O)N(O)[C@@H]1COc2cc(OCc3ccccc3)ccc21,outcome,[1],inactive
same,outcome,[2],inactive
same,outcome,[3],inactive
same,outcome,[4],inactive
same,outcome,[5],inactive
same,outcome,[6],inactive
same,AC50,[7],40.2 µM (active)
same,outcome,[8],inactive
same,outcome,[9],inactive
same,outcome,[10],inactive
same,outcome,[11],inactive
same,outcome,[12],inactive
same,outcome,[13],inactive
same,outcome,[14],inactive
same,outcome,[15],inactive
same,outcome,[16],inactive
same,outcome,[17],inactive
CCc1ccc(O)c(C(C)(C)C)c1,outcome,[1],inactive
same,outcome,[3],inactive
same,outcome,[4],inactive
same,outcome,[5],inactive
same,outcome,[6],inactive
same,AC50,[7],50 µM (active)
same,outcome,[8],inactive
same,outcome,[9],inactive
same,outcome,[10],inactive
same,outcome,[11],inactive
same,outcome,[12],inactive
same,outcome,[18],inactive
same,outcome,[13],inactive
same,outcome,[14],inactive
same,outcome,[15],inactive
same,outcome,[16],inactive
same,outcome,[17],inactive
OC(CCl)CCl,outcome,[1],inactive
same,outcome,[2],inactive
same,outcome,[3],inactive
same,outcome,[4],inactive
same,outcome,[5],inactive
same,outcome,[6],inactive
same,AC50,[7],50 µM (active)
same,outcome,[8],inactive
same,outcome,[9],inactive
same,outcome,[10],inactive
same,outcome,[11],inactive
same,outcome,[12],inactive
same,outcome,[13],inactive
same,outcome,[14],inactive
same,outcome,[15],inactive
same,outcome,[16],inactive
same,outcome,[17],inactive
